Our source for the Potency, activation and outcome values is PubChem BioAssay (NCATS).

Each structure is given as a SMILES string. Results filed as inconclusive are left out. Where a call stands in place of a potency, no number is given. Active and inactive are the calls of the source. Unless noted, calls come from the whole dose curve; as a rule, active = well fitted curve in the direction sought with a large enough effect; inconclusive = small, poorly fitted or top-dose-only effect, or another doubt; inactive = no such curve, though single readings can be large; an effect the other way counts as inactive or inconclusive.

The nature of one experiment: Confirmation and Secondary Assay for Modulators of Hemoglobin Beta Chain Splicing at IVS2 654 locus (AID 910).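 Note: per-well total GFP intensity by laser scanning cytometry after 2-day treatment.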 Particulars: HeLa EGFP-654 splicing reporter, GFP fluorescence, 48 h; series mostly up to 38.3 µM. In short, it runs like this: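 HeLa cells stably carrying EGFP interrupted by mutant beta-globin IVS2-654 intron (CMV-driven) were treated with compound for 2 days at 37C; corrected splicing was scored as total peak GFP intensity per well (488 nm excitation, 500-520 nm emission).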
Regarding `COc1ccc(CNc2nc(-c3ccccc3CN(C)C)nc3ccccc23)c(OC)c1`, the Potency result is “inactive”.

Regarding `COc1ccccc1CNc1cc(-c2cccc(NS(C)(=O)=O)c2)ncn1`, the Potency result was “inactive”.

As for `Cc1cccc(CNc2cc(-c3ccc(N(C)C)cc3)ncn2)c1`, the Potency result was “inactive”.

A further experiment in a line: qHTS Assay for Identification of Small Molecule Agonists for Hypoxia Response Element Signaling Pathway (AID 914; active = well fitted activation curve with a large enough effect in the signal ratio, with a control signal flat, not every such curve was filed as active; the % refers to the signal ratio; note: potency is the fitted concentration of half-maximal effect). Particulars: ME-180 (cervical carcinoma) HRE-bla reporter, beta-lactamase ratio, CoCl2, 17 h; activation: hits give high values. In short, it runs like this:
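qHTS titration; ME-180 HRE-bla cells; EC50 CoCl2 co-treatment, 17 h at 37 degrees Celsius; CCF4 dye, ex 405nm, em 460nm and 530nm; %Activity from ratio; AC50.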
A general note: In qHTS, concentration-response curves come from the screen itself.
As for `CCNc1ncc2nc(-c3ccccc3)c(=O)n(-c3ccc(OC)cc3)c2n1`, the Potency was 3160 nM (active).

Consider `O=C(c1cc(C(F)(F)F)cc(C(F)(F)F)c1)N1CCC2(CCCN(c3ccccn3)C2)CC1`, for which the activation was 2.81% (inactive).

For `O=c1c(-c2cccs2)nc2cnc(Oc3ccccc3)nc2n1-c1ccccc1`, the Potency was 2510 nM (active).

In the case of `O=C(c1cnccn1)N1CCC2(CC1)CN(Cc1ccccc1)C2`, the activation was 6.71% (inactive).

For the molecule `N#Cc1ccc(CN2CCCC3(CCN(C(=O)c4cnccn4)CC3)C2)cc1`, the activation is -10.7% (inactive).

In the case of `Cc1noc(C)c1C(=O)N1CCC2(CC1)CCN(C(c1ccccc1)c1ccccc1)CC2`, the activation is -2.4% (inactive).

With `COc1ccc(Oc2ncc3nc(-c4cccs4)c(=O)n(Cc4cccc(OC)c4)c3n2)cc1`, the Potency is 3160 nM (active).

Take `COc1ncc2nc(C)c(=O)n(CCC#N)c2n1`: the activation is 7.94% (inactive).

As to `CCNc1ncc2nc(-c3ccc(Cl)cc3)c(=O)n(C3CC3)c2n1`, the Potency was 398 nM (active).

The next experiment in a line: Primary qHTS for small molecule stabilizers of the endoplasmic reticulum resident proteome: Secreted ER Calcium Modulated Protein (SERCaMP) assay (AID 1508630). Particulars: SH-SY5Y GLuc-SERCaMP (Gaussia luciferase released on ER calcium loss) secretion, thapsigargin, luminescence; series mostly up to 38.4 µM. In short, it runs like this:
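GLuc-SERCaMP-expressing SH-SY5Y cells, pretreated 16 h with compound, are challenged with thapsigargin to empty ER calcium stores; after 4 h, coelenterazine is added directly to the medium and luminescence is imaged.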
`COc1cccc(Cn2c(=O)c(-c3cccs3)nc3cnc(N4CCN(C)CC4)nc32)c1`: the outcome was inactive.

In the case of `Cn1c(=O)c(-c2ccc(Cl)cc2)nc2cnc(Oc3ccccc3)nc21`, the result was inactive.

As to `CCNc1ncc2nc(-c3ccccc3)c(=O)n(-c3ccc(OC)cc3)c2n1`, the result was inactive.

For `O=C(c1ccncc1)N1CCC2(CC1)CN(c1ccc(-c3ccccc3)cc1)C2`, the result was inactive.

Consider `N#Cc1ccc(CN2CC3(CCN(C(=O)c4ccncc4)CC3)C2)cc1`, for which the result was inactive.

Turning to `COCCn1c(=O)c(-c2ccc(OC)cc2)nc2cnc(Oc3cccc(Cl)c3)nc21`, the result was inactive.

`COc1ccc(-c2nc3cnc(N4CCN(C)CC4)nc3n(CCC#N)c2=O)cc1`: the result was inactive.

In the case of `O=C(c1cc(C(F)(F)F)cc(C(F)(F)F)c1)N1CCC2(CCCN(c3ccccn3)C2)CC1`, the result was inactive.

In the case of `O=S(=O)(c1ccccc1)N1CCC2(CCN(c3ncccn3)CC2)CC1`, the outcome was inactive.

For `O=S(=O)(c1ccccc1)N1CCC[C@@]2(CCN(C(c3ccccc3)c3ccccc3)C2)C1`, the outcome was inactive.

For `O=S(=O)(c1ccccc1)N1CCC2(CCCN(Cc3ccccc3)C2)CC1`, the result was inactive.

Take `O=C(c1csnn1)N1CCC2(CCCN(c3ccccn3)C2)CC1`: the result was inactive.

`COc1ccc(C(=O)N2CCC3(CCCN(Cc4nccs4)C3)CC2)cc1`: the outcome was inactive.

With `COc1ccc(CNc2nc(-c3ccccc3CN(C)C)nc3ccccc23)c(OC)c1`, the outcome was inactive.

For the molecule `Cn1cccc1C(=O)N1CCC2(CCCN(Cc3nccs3)C2)CC1`, the result was inactive.

For the molecule `Cn1c(=O)cnc2cnc(Nc3ccccc3)nc21`, the outcome was inactive.

With `O=c1c(-c2cccs2)nc2cnc(Oc3ccccc3)nc2n1-c1ccccc1`, the outcome was inactive.

For the molecule `O=C(c1cnccn1)N1CCC2(CC1)CN(Cc1ccccc1)C2`, the outcome was inactive.

Take `O=C(Oc1ccccc1)N1CCC2(CCCN(c3cccc(-c4ccccc4)c3)C2)CC1`: the result was inactive.

Take `CS(=O)(=O)N1CCC2(CCN(Cc3ccc(C#N)cc3)CC2)CC1`: the result was inactive.

Take `COc1ccc(C(=O)N2CCC3(CCCN(c4ccncc4)C3)CC2)cc1`: the outcome was inactive.

Regarding `CC(=O)N1CCC2(CCN(Cc3ccc(C#N)cc3)CC2)CC1`, the result was inactive.

As for `COc1ccccc1CNc1cc(-c2cccc(NS(C)(=O)=O)c2)ncn1`, the outcome was inactive.

In the case of `O=C(Oc1ccccc1)N1CCC2(CCCN(c3ncccn3)C2)CC1`, the outcome was inactive.

`COc1ccc(-n2c(=O)c(-c3ccc(Cl)cc3)nc3cnc(N4CCOCC4)nc32)cc1`: the result was inactive.

Take `N#Cc1ccc(CN2CCCC3(CCN(C(=O)c4cnccn4)CC3)C2)cc1`: the result was inactive.

Turning to `O=C(c1ccncc1)N1CCC2(CCCN(c3ncccn3)C2)CC1`, the result was inactive.

In the case of `O=C(c1csnn1)N1CCC2(CCCN(c3ccc(-c4ccccc4)cc3)C2)CC1`, the result was inactive.

Consider `Cn1c(=O)c(-c2ccccc2)nc2cnc(Oc3ccccc3)nc21`, for which the result was inactive.

Regarding `O=C(c1ccco1)N1CCC2(CC1)CCN(c1ccccn1)CC2`, the result was inactive.

Turning to `Cc1noc(C)c1C(=O)N1CCC2(CC1)CCN(C(c1ccccc1)c1ccccc1)CC2`, the result was inactive.

Regarding `COc1ccc(Oc2ncc3nc(-c4cccs4)c(=O)n(Cc4cccc(OC)c4)c3n2)cc1`, the outcome was inactive.

Turning to `O=C(c1ccncc1)N1CCC2(CCN(Cc3cc(C(F)(F)F)cc(C(F)(F)F)c3)CC2)CC1`, the result was inactive.

As to `O=C(c1cccc(F)c1)N1CCC2(CC1)CCN(c1ccccn1)CC2`, the result was inactive.

Turning to `COc1ncc2nc(C)c(=O)n(CCC#N)c2n1`, the outcome was inactive.

With `CCNc1ncc2nc(-c3ccc(Cl)cc3)c(=O)n(C3CC3)c2n1`, the outcome was inactive.

For `Cc1cccc(CNc2cc(-c3ccc(N(C)C)cc3)ncn2)c1`, the result was inactive.

As to `O=C(Oc1ccccc1)N1CCC2(CC1)CCN(c1ccccn1)CC2`, the result was inactive.

For the molecule `COc1ccc(C(=O)N2CCC3(CCCN(c4ccc(-c5ccccc5)cc4)C3)CC2)cc1`, the result was inactive.
